Among the data in ChEMBL document CHEMBL4513216, “Probing the Open Global Health Chemical Diversity Library for Multistage-Active Starting Points for Next-Generation Antimalarials” (ACS Infect Dis, 2020) are INHIBITION values, retold here.

Molecules are shown by their SMILES. The whole screen tested about 65,000 compounds, of which about 2,100 (3.2%) showed an effect of 50% or more. The median lay at about -52%. What follows is part of a selection rich in strong results, with near analogues and random picks from the rest.

The assay deals with Plasmodium falciparum. Put plainly: Screen against P. falciparum Asexual Blood Stage (ABS), at 5uM. Format: functional, Dd2. To be noted: tested at 5 uM.
Consider `Oc1cccc(CN2CCN(C3CCc4ccccc4C3)CC2)c1` (configuration not stated), for which the INHIBITION turned out to be 14.6%.

For the compound `CC(C)OCCCNC(=O)CN(c1ccc(F)c(F)c1)S(C)(=O)=O`, the INHIBITION is -105%. Under `c1ccc(C2=NOC3(CCN(Cc4c[nH]c5ccccc45)CC3)C2)cc1` stands 36.1%; under `Cc1nc(CN2CCCC(NCc3ccc4ccccc4c3)C2)no1` (configuration not stated), -9.17%; under `Cc1cccc(CN2CCC3(CCCN(Cc4cnn(C)c4)C3)C2)n1` (configuration not stated), -21.5%. In the case of `CC(NC(=O)NCCCN(C)S(C)(=O)=O)c1ccc(Cl)cc1` (configuration not stated) it was -42.6%; in that of `O=C(CSC1=NS(=O)(=O)c2cc(F)ccc2N1)Nc1ccc(Cl)c(Cl)c1`, -21.5%.

Take `COc1cc(-c2cccc3c2OC(CN)C3)cc(OC)c1OC` (configuration not stated): the INHIBITION was 46.9%. Under `OCCN1CCOC2(CCCN(c3cccc(F)c3)C2)C1` (configuration not stated) stands -22.5%; under `O=C(Nc1ccc2c(c1)C(=O)NC2=O)c1cccs1`, -80.7%; under `CCC(=O)N1CCCC1c1nc(N(C)C)ncc1-c1ccc(Cl)cc1` (configuration not stated), 19.6%. On to `Cc1ccc(-n2cccn2)cc1S(=O)(=O)N1C[C@H]2CC[C@@H](C1)N(C)C2`, for which the INHIBITION is reported as 63.6%.

With `COC(=O)CN(C(=O)c1cc(C)c(F)cc1F)c1cccc(C)n1`, the INHIBITION is -97.6%. Under `CC(C)c1nnc2ccc(N3CCC(C(=O)Nc4nccs4)CC3)nn12` stands 66.9%; under `Cn1cc(C[C@H]2[C@H](N3CCOCC3)CCN2c2ncc(F)cn2)cn1`, -63.8%; under `Cc1ccc(N2CCO[C@H]3CN(C(=O)c4cccc(C)n4)C[C@H]32)nn1`, -46.4%.

As to `CS(=O)(=O)N1CCC(c2nc3ccc(-c4cccc(F)c4)cn3n2)CC1`, the INHIBITION is reported as -44.9%. As to `Cc1cnn(C2CCCN(C(=O)c3ccccc3-n3cnnn3)C2)c1` (configuration not stated), the INHIBITION is reported as -52.2%.

As to `COc1cccc(CCC(=O)N2CCC[C@@H](N)[C@@H]2c2ccccc2F)c1`, the INHIBITION stood at 68%. In the case of `O=C1CC2(CCNCC2)C(=O)N1Cc1ccc(F)cc1` it was -53.4%; in that of `Cc1c(C)n(CC(O)CN2CCC(O)CC2)c2c(Cl)cccc12` (configuration not stated), 44.9%; in that of `CC(CN1CCCCCC1)NCc1cc(-c2ccco2)on1` (configuration not stated), 18%. Under `CNC(=O)c1ccc(CN2CCN(C3=NCC(C)(C)S3)CC2)cc1` stands -92%.

For the compound `O=S(=O)(c1cccs1)N1CC[C@H]2[C@H]1CCN2CC1CC1`, the INHIBITION was 57.7%. For the compound `CC(C1CCN(Cc2ccc(N(C)C)nc2)CC1)N1CCOCC1` (configuration not stated), the INHIBITION is -5.43%.

On to `c1cncc(-c2noc(CNc3ncnc4c3CCNCC4)n2)c1`, for which the INHIBITION came to -88.2%.

On to `Cc1ccc(CN2C[C@@H]3CCCO[C@@H]3[C@H](N(C)Cc3ccco3)C2)o1`, for which the INHIBITION is recorded as 39.7%. Under `CCN(CC1CCOC1)S(=O)(=O)Cc1cc(Cl)ccc1OC` (configuration not stated) stands 59.1%; under `CCOCC(O)c1nc2c([nH]1)CC(C)(C)CNC2=O` (configuration not stated), -96.9%; under `CCCn1cc(CN2CCOCC2c2[nH]ncc2C)cn1` (configuration not stated), -155%. With `Cc1ccc2cccc(S(=O)(=O)N(C)CC3CCN(C)CC3)c2n1`, the INHIBITION was 58.6%. As for `CN1CCOC(CNC(=O)COc2ccc(F)cc2F)C1` (configuration not stated), the INHIBITION is listed as -69.6%. In the case of `CC(NCc1ccc(C(C)(C)C)cc1)c1ccc(S(C)(=O)=O)cc1` (configuration not stated) it was -7.37%; in that of `CCN(CC)C1CCN(C(=O)c2cc3cc(C)cc(C)c3nc2C)CC1`, 56.8%; in that of `CNc1cc(N2CCCC2CNCc2ccco2)ncn1` (configuration not stated), -103%. As for `COc1c(CNCc2cccnc2N2CCN(C)CC2)c(C)nn1C`, the INHIBITION is -95.3%. On to `Cc1cc(C(=O)N2CCN(c3nc4c(C(C)C)cccc4s3)CC2)on1`, for which the INHIBITION is on record as 35.8%. Under `O=C(Cn1nc(-c2ccc(F)cc2)oc1=O)NCc1ccncc1` stands -63.3%; under `Cc1nccn1CC1CCCN1S(=O)(=O)Cc1cccc(F)c1` (configuration not stated), -54%; under `CC(C)[C@@H]1CN(CCCOc2ccc(F)cc2)C[C@H]1NS(C)(=O)=O`, 53.7%.

Take `CC(C)n1nc2c(cc1=O)CN(c1ncnc3ccsc13)CC2`: the INHIBITION is -31%. Under `Cc1nc(CN2CCCC2Cn2cncn2)nc2ccccc12` (configuration not stated) stands -14.5%; under `CCC(NC(=O)COC)c1ccccc1OCC(=O)N1CCCC1` (configuration not stated), -191%. For the compound `c1cnnc(N2CCCC2CNCc2cccs2)c1` (configuration not stated), the INHIBITION came to 55.7%. Under `CC(=O)N[C@@H]1CN(C2CCN(c3cccc(Cl)c3)CC2)C[C@H]1C(C)C` stands -10.3%. In the case of `CCc1c(C)nc2cc(C3CCN(CCc4ccccc4)C3)nn2c1O` (configuration not stated) it was -23%. Under `CCC[C@@H]1CN(C(=O)c2cc(-c3cccs3)n(C)n2)C[C@H]1N(C)C` stands -63%. For the compound `O=C(NCC1CCN(CCc2ccccc2)C1)c1cc(Cl)c[nH]1` (configuration not stated), the INHIBITION was 65.1%. Under `CCC(NCc1ccccn1)c1ccccc1OCC(=O)NC` (configuration not stated) stands -27.1%.

As for `COc1ccccc1C(=O)N1CC(=O)N(C2CCCCC2)CC(O)C1` (configuration not stated), the INHIBITION was -37%. In the case of `Cc1cnn(C2CN(CC(O)c3ccccc3)C2)c1` (configuration not stated) it was 40.9%; in that of `Cc1ccc(N2CCC3(CN(Cc4ccncc4)CCC3(F)F)C2)nn1` (configuration not stated), -5.89%; in that of `CN(C)CCN1CCC(CNCc2c[nH]nc2C(C)(C)C)CC1`, -15.5%. As for `CC(=O)N1CCC(n2ccc(-c3cnc(NCC(C)C)nc3)n2)CC1`, the INHIBITION turned out to be -32.2%. In the case of `COc1c(CNC2CCSc3ccc(F)cc32)c(C)nn1C` (configuration not stated) it was -115%; in that of `CC(C)c1cc(NC(=O)CNC2CCc3ncnn3C2)on1` (configuration not stated), -54%; in that of `CC(C)c1nnc(CN2CCCC(Cn3cncn3)C2)o1` (configuration not stated), 53.1%. In the case of `O=C(Nc1nc2c(s1)CNCC2)C1CC1` it was -117%. In the case of `CCOc1cc(C)nc(N2CCN(C(=O)C(C)NC(C)=O)CC2)n1` (configuration not stated) it was -92.3%; in that of `Cc1nc(C)n(CC2CCCCN2Cc2nc(-c3ccco3)no2)n1` (configuration not stated), 61.7%.

`Cc1cnn(CC(C)NCc2nc(-c3cccs3)no2)c1` (configuration not stated): the INHIBITION is -73.4%. For the compound `CC(O)CN1CCC(CNCc2ccccc2C(F)(F)F)CC1` (configuration not stated), the INHIBITION is 48.3%. Under `Cc1ccc(CN2CC[C@@]3(O)CCN(S(=O)(=O)N(C)C)C[C@H]3C2)cc1C` stands 53.6%. In the case of `Cc1ccc(N2CCN(C(=O)CN3C[C@H]4CC[C@@H]3C4)CC2=O)cc1` it was -73.1%; in that of `CCOc1ccc(N2CCCN=C2NC(=O)c2cccc(C)c2)cc1`, -77.5%; in that of `Cc1nn(C)c(C)c1C1CCCN1Cc1cccc(OCC(N)=O)c1` (configuration not stated), -22.6%. In the case of `Fc1ccc(C2(NCc3ccccc3)CCOCC2)cc1` it was 64.2%; in that of `O=c1[nH]c(-c2ccncc2)ncc1-c1ccnc(NC2CCCCC2)n1`, -61.7%.

For `c1cc(C2CC2)n2cnc(C3CN(Cc4ccncc4)CCO3)c2c1` (configuration not stated), the INHIBITION is given as -50%. Under `CCN1CCN(c2ccccc2NC(=O)N(C)C2CCSC2)CC1` (configuration not stated) stands 37.6%; under `CC(C)c1ccc(-n2nnc(C(=O)O)c2-c2ccccn2)cc1`, -101%. With `Cc1cc(Oc2ccccc2C)nc(C2CCCN2)n1` (configuration not stated), the INHIBITION is 25.4%.

Take `Cc1ccc(CN(CCCN2CCOCC2)Cc2cnc(C)n2C)o1`: the INHIBITION is on record as 55.1%. In the case of `NC(=O)C1CCN(c2nccc(-c3c[nH]nc3C3CCCCC3)n2)CC1` it was 16.3%. Regarding `CCNC(=O)[C@@H]1C[C@@H](N)CN1Cc1ccc(Sc2ccc(C)cc2)o1`, the INHIBITION stood at 63.9%.

Take `O=C([C@@H]1C[C@@H]2CCN(CCc3ccccc3)C[C@H]2O1)N1CCCC1`: the INHIBITION was -35%. Take `COCCN1CC[C@H](OC)[C@@H]1Cc1ccccc1`: the INHIBITION is given as 62.8%. For `Cc1cc2n(n1)CC(CNC1CCN(Cc3ccncc3)CC1)CN2` (configuration not stated), the INHIBITION is on record as -0.937%. In the case of `CC(C)c1nnc2n1CCN(C(=O)Cc1csc(C(C)(C)C)n1)C2`, the INHIBITION is 20.2%. As for `Cc1ccc(-c2noc(CN3CCc4cncnc4C3)n2)cc1`, the INHIBITION is reported as 59.7%. Turning to `Cc1nc(CN2CCCC(CCc3ccccc3F)C2)c[nH]1` (configuration not stated), the INHIBITION is 36.5%. Under `CN(C)CC(=O)N1CCC2(CC1)CN(c1ncccn1)CCO2` stands 5.56%; under `Cc1cc(C(=O)N2CCCC(n3cncn3)C2)on1` (configuration not stated), -247%; under `N#Cc1ccc(CN2CCCC2Cn2cccn2)c(F)c1` (configuration not stated), -129%. In the case of `CC(C)NC(=O)[C@H]1C[C@H]2OCC[C@H]2N(Cc2ccc3ccccc3n2)C1` it was 3.39%; in that of `CCN1CCC(NC(=O)c2ccc(F)cc2I)CC1`, 50%. As for `O=C(NCC1(Sc2ccccc2)CC1)c1ccc(=O)[nH]n1`, the INHIBITION was -22.5%. In the case of `Cn1ccnc1C(=O)N1CCC2(CCCN2CC2CC2)CC1` it was -104%; in that of `O=C1OCCN1CC(=O)N1C[C@@H]2CC[C@H]1CN(Cc1cscn1)C2`, -150%. In the case of `CN(C)C(=O)N1CC2(CCNCC2)c2cc(F)ccc21` it was -81.2%. In the case of `COc1cccc(CN2CCC3(CC2)CCN(c2ncc(C)cn2)C3)c1` it was -73.3%; in that of `CCOCCN1CCN(CCOCC(F)(F)F)CC1`, -38.7%. Regarding `CCc1csc(CNc2cc(C)nc(-c3cccnc3)n2)n1`, the INHIBITION is listed as 4.15%. Under `O=C(C1CCC2(CCN(c3nncs3)CC2)CO1)N1CCCC1` (configuration not stated) stands 13.3%. In the case of `O=C(c1ccco1)N1CCCC(c2cc(C(F)(F)F)n3ncnc3n2)C1` (configuration not stated) it was 4.5%. In the case of `Cc1noc(Cl)c1CCC(=O)N1CCN(c2ccccc2)CC1` it was 53%; in that of `CC(=O)N1CCC(c2n[nH]cc2-c2ccnc(N)c2)C1` (configuration not stated), -13.8%.

On to `COc1ccc(C(=O)NCC2CCCN(C3CCOCC3)C2)c(O)c1` (configuration not stated), for which the INHIBITION is recorded as -31.9%. In the case of `CC(C)c1cc(CN(C)C(=O)C(C)N2CCc3ccccc3C2)no1` (configuration not stated) it was -28.5%; in that of `CC(C)CSCCCNC(=O)C1CCC1`, -47.5%.

On to `Cn1cnc2c1C(COCc1cccnc1)N(Cc1ccccc1)CC2` (configuration not stated), for which the INHIBITION is given as 23.7%. Under `COc1ccccc1C1(CNc2snc(Cl)c2C#N)CCOCC1` stands 27%; under `Cc1nc[nH]c1CN1CCCC12CCN(c1nc3ccccc3s1)CC2`, 24.2%; under `Cc1cc(Nc2ccc(F)cn2)cc(C2CCN(Cc3ncc[nH]3)C2)n1` (configuration not stated), -49.2%. In the case of `CC(C)NCc1cccnc1N1CCN(c2ccccn2)CC1`, the INHIBITION was 3.69%. In the case of `Cc1nc2cc(CNC(=O)C3CC(=O)N(C4CCCC4)C3)ccc2n1C` (configuration not stated) it was -135%. Under `CS(=O)(=O)Nc1ccn(Cc2ccc(Cl)cc2)n1` stands -58.2%.
